Here are results for 79 compounds from the supplement of paper PMC5407854, “Inhibitor of ppGalNAc-T3-mediated O-glycosylation blocks cancer cell invasiveness and lowers FGF23 levels” (eLife, 2017).

The structures appear in SMILES notation. The full ranking holds about 1,700 compounds; the median of “T3 sensor activation Q score (MG/GFP ratio z-score vs DMSO controls)” is about 0.25, and the highest 2% start at about 1.9. The sample holds the highest values, similar compounds and a random draw of the others, so the mix is not that of the screen.

The experiment deals with ppGalNAc-T3 sensor. Briefly: T3 sensor activation Q score (MG/GFP ratio z-score vs DMSO controls) (SD units); higher = more sensor activation (inhibition of ppGalNAc-T3 glycosylation). As to conditions: HEK293 sensor cells; 10 µM; 6 h. As to the method:
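Cells were treated with compound at 10 uM for 6 h, then MG/GFP ratio was read by flow cytometry (10,000 cells per well, duplicate wells). Q = (R - R_neg)/SD_neg relative to DMSO vehicle controls; the signal rises when the glycosyltransferase is inhibited.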
Consider `c1ccc(-c2nnc3nc(N4CCCCC4)nc(N4CCCCC4)n23)cc1`, for which the “T3 sensor activation Q score” value was determined as 1.3.

As for `CC(C)(C)N1CC(OC(N)=O)C1`, the “T3 sensor activation Q score” value is 1.65.

Consider `O=C(CC1C=Cc2ccccc2N1C(=O)c1ccccc1)c1ccccc1` (centres undefined), for which the “T3 sensor activation Q score” value is -1.4. Then `Cc1ccc2c(c1)c1ccc3c(c1n2C)C(=O)C=CC3=O`, with -1.5; and `CC(C)CCCCCCCCCCCCC(=O)NCC(=O)NC1C(C)OC(Nc2ncnc3nc[nH]c23)C(O)C1O` (centres undefined), with -1.5.

For the compound `CC(C)=CCC/C(C)=C\C(N)=O`, the “T3 sensor activation Q score” value turned out to be 0.2. To `Nc1nc(Nc2ccccc2)n[nH]1` belongs -0.55. Then `COC(=O)CC1(C(=O)OC)Nc2cc(Cl)c(Cl)cc2S(=O)(=O)N1O` (centres undefined), with 0.7; and `Nc1ccc(C(=O)Nc2cccc(N)c2)cc1`, with -1.35. Take `Cc1ccc(NC(=O)Nc2cccnc2)cc1NC(=O)Nc1cccnc1`: the “T3 sensor activation Q score” value is 0.95.

In the case of `NCCN1CCNCC1`, the “T3 sensor activation Q score” value stood at 1.85. To `CCOc1ccc(/C=C2\CCc3ccccc3C2=O)cc1` belongs 1.85. As to `N#CC1=CC2CN(Cc3ccccc3)C1C1C(=O)N(c3ccccc3)C(=O)C21` (centres undefined), the “T3 sensor activation Q score” value is 0.45.

For the compound `CN=C1C=C/C(=N/N=c2/ccn(O)cc2C)C=C1C`, the “T3 sensor activation Q score” value is 0.15. Turning to `O=c1cc(-c2cccnc2)oc2c1ccc1ccccc12`, the “T3 sensor activation Q score” value is 1.25. To `CCN(CC)Cc1cc2[nH]c3c4ccc(Cl)cc4ncc3c2cc1OC` belongs 1.9; to `O=C1CSC(c2cccs2)N1c1nncs1` (centres undefined), 0.05; to `C=CCOc1ccc(S(C)(=O)=O)cc1`, 1.85. For the compound `CCC(C)NC(=O)c1cccc(C)c1` (centres undefined), the “T3 sensor activation Q score” value is 1.35. To `COc1ccc([N+](=O)[O-])cc1NS(=O)(=O)c1ccc(C)cc1` belongs -0.7. Then `NC(N)=NCCCS(=O)(=O)Nc1ccc(Nc2c3ccccc3nc3cc([N+](=O)[O-])ccc23)cc1`, with -0.75.

Turning to `Clc1cc2c(nn1)Nc1ccccc1S2`, the “T3 sensor activation Q score” value is 0.2. Then `O=C(C(=O)c1cccnc1)c1cccnc1`, with 1.75. Then `Nc1ncnc2c([C@@H]3O[C@H](CO)[C@@H](O)[C@H]3O)c[nH]c12`, with 0.15; and `C=CCNC(=S)NCC`, with 1.9; and `C=CCNC(=S)NCC=C`, with 0.35.

With `CCOC(=O)Nc1c2ccccc2nc2ccccc12`, the “T3 sensor activation Q score” value amounted to -1.8. For `Clc1ncnc2[nH]ccc12`, the “T3 sensor activation Q score” value was -0.05. As to `COC(=O)c1c[n+]([O-])ccc1OC`, the “T3 sensor activation Q score” value was -0.5. For the compound `CNC(=O)c1ccccc1Sc1ccc2c(/C=C/c3ccccn3)n[nH]c2c1`, the “T3 sensor activation Q score” value was 0.7. To `Cn1c(=O)c2c(nc(Cc3ccccc3)n2C)n(C)c1=O` belongs 1.9; to `O=C1c2ccccc2NC(c2cc(Cl)cc(Cl)c2O)N1CCc1ccccn1` (centres undefined), 0.55. Then `O=c1cc(-c2ccc(Cl)cc2)[nH]c2ccccc12`, with 0; and `Cn1c(=O)c2[nH]c(N3CCCCC3)nc2n(C)c1=O`, with 1.9; and `CCOC(=O)Nc1c(Cl)n(C)c(=O)n(C)c1=O`, with 1.75. For the compound `ClCC(CNCc1ccccc1)c1ccccc1` (centres undefined), the “T3 sensor activation Q score” value was 0.35.

With `CCOC(=O)c1cc(-c2ccccc2)nc2ccc(C)cc12`, the “T3 sensor activation Q score” value is 0.8. To `CCOC(=O)/C(C#N)=C1\SS/C(=C(/C#N)C(=O)OCC)S1` belongs 0.55. To `NS(=O)(=O)c1ccc(NC(=S)NC(=O)c2ccco2)cc1` belongs 1; to `CC(C)(C)NC(=O)c1ccc(C(=O)NC(C)(C)C)cc1`, -0.4; to `Nc1ccc(NC(=O)c2ccc(C(=O)Nc3ccc(N)cc3)cc2)cc1`, 1.05. Turning to `COCC(=O)OC1CCn2c1nc1c2C(=O)C(C)=C(NC(C)=O)C1=O` (centres undefined), the “T3 sensor activation Q score” value is -0.35. Turning to `Cc1c(CCO)c(=O)n2n1CCCC2`, the “T3 sensor activation Q score” value is -0.55. Then `CC1(C)OC2C(CO)OC(n3cnc4c(=S)nc[nH]c43)C2O1` (centres undefined), with 0.4. To `Cc1cc(C)n2c(C)nnc2c1` belongs 1.85; to `Nc1c(Cl)cc(S(N)(=O)=O)cc1S(N)(=O)=O`, 1.1; to `Cc1cccc(C)c1NC(=O)Nc1ccc(S(N)(=O)=O)cc1`, 1.6. As for `CC(=O)[C@@]1(O)[C@H](C)C[C@H]2[C@@H]3C=C(C)C4=Cc5c(cnn5-c5ccccc5)C[C@]4(C)[C@H]3[C@@H](O)C[C@@]21C`, the “T3 sensor activation Q score” value turned out to be 5. For the compound `CN(C)c1nc(=NCc2ccco2)ss1`, the “T3 sensor activation Q score” value turned out to be -1.15. Consider `O=C(NN1CCCCC1)NN1CCCCC1`, for which the “T3 sensor activation Q score” value is 1.35. Turning to `Nc1ccc(S(=O)(=O)NCC2CCCCO2)cc1` (centres undefined), the “T3 sensor activation Q score” value was 1.6. Then `NC(N)=NS(=O)(=O)c1ccc(N=C2C(=O)Nc3ccccc32)cc1`, with 0.3; and `Nc1ccc(C(=O)Nc2ccc(NC(=O)c3ccco3)c(O)c2)cc1`, with 1.85; and `C/C(=N\NC(=S)N1CC2CCC(CC2)C1)c1cnccn1`, with -1.2. On to `CC(=O)CC[N+](C)(C)C`, for which the “T3 sensor activation Q score” value turned out to be 0.75.

`CCc1ccc(CCN2C(=O)c3ccccc3C2=O)nc1`: the “T3 sensor activation Q score” value is 0.1. To `O=C1OCC/C1=C\NCCCCCCCCN/C=C1\CCOC1=O` belongs 1.2; to `C1CCc2nc3c(nc2C1)CCCC3`, -0.2. Take `CC(=O)CC(=O)Nc1ccc2ccccc2c1`: the “T3 sensor activation Q score” value came to 1.25. Then `c1ccc(Nc2cccc3c(Nc4ccccc4)cccc23)cc1`, with -0.45; and `Cn1c(=O)c2c(nc(OCCc3ccccc3)n2C)n(C)c1=O`, with 1.6.

On to `COc1ccccc1NC(=O)c1cc2ccccc2cc1O`, for which the “T3 sensor activation Q score” value is -0.55. To `CNNCc1ccc(C(=O)NC(C)C)cc1` belongs 1.85; to `CC1=Nc2ccccc2/C1=C\c1c(C)[nH]c2ccccc12`, -0.45. To `CCOc1ccc(NC(=O)C2CCCN(C)C2)cc1` (centres undefined) belongs 0.6; to `N#CC1C=Cc2c(ccc3ccccc23)N1C(=O)c1ccccc1` (centres undefined), 2.65; to `CSc1cccc(NC(=O)Nc2ccccc2C(N)=O)c1`, 0.9. Consider `Cc1ccc(C(=O)Nc2ccc(CN3CCN(C)CC3)c(C(F)(F)F)c2)cc1C#Cc1cnc2cccnn12`, for which the “T3 sensor activation Q score” value amounted to 1.9. Then `CC(=O)NC1(C(=O)O)CCCC1`, with -1.1; and `Nc1nc(N)c2cc(Sc3ccc4ccccc4c3)ccc2n1`, with 1.15; and `CCOC(=O)c1nn(-c2ccccc2)cc1O`, with 0.05. For the compound `CC(=O)Nc1ccc2cc3ccc(NC(C)=O)cc3nc2c1`, the “T3 sensor activation Q score” value came to 0.2. Consider `Cc1ccn2c(C(C)O)nnc2c1` (centres undefined), for which the “T3 sensor activation Q score” value amounted to 0.05. Then `CC(=O)NCCCOc1ccc([N+](=O)[O-])cc1Cl`, with -0.6. For the compound `CCCSc1ncnc2[nH]ncc12`, the “T3 sensor activation Q score” value is 1.45. Regarding `CCCNC(=O)c1ccc(S(N)(=O)=O)cc1`, the “T3 sensor activation Q score” value was determined as 0.65.

As for `COc1ccc(OC)c(NC(=O)c2cc3oc4ccccc4c3cc2O)c1`, the “T3 sensor activation Q score” value is -1.55.

With `CN(CCC#N)c1ccc(/C=C(\C#N)c2cccc(C(F)(F)F)c2)cc1`, the “T3 sensor activation Q score” value was -0.05. Then `CCOC(=O)c1nnsc1-c1ccc(-c2snnc2C(=O)OCC)cc1`, with 0.95.
